Laboratory results published in PubChem BioAssay AID488965 (Broad Institute, 2010).
In all, about 340,000 compounds went through this assay and about 210 (0.062%) were called active. Only a selection was taken, and actives are over-represented in it overall. Unmarked numbers belong to inactive results. No stated cut-off is given here; in the data, active means inhibition above about 30% (passing the limit was not always enough); inconclusive means no clear call, values can overlap the other calls.

Tested on: PvdQ acylase [Pseudomonas aeruginosa LESB58]
Experiment: P. aeruginosa PvdQ acylase inhibitors, primary screen, biochemical, fluorescence, plate reader and imaging, single point (AID 488965);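 further: 0% = vehicle neutral wells and 100% = reference inhibitor wells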
Details: purified PvdQ acylase, at 10 µM, hits give high values

Row | SMILES | inhibition
1 | CCOC(=O)C1CCCN(C(=O)C2CCN(c3nnc(-n4cccc4)s3)CC2)C1 (centres undefined) | -9.35%
2 | CCN(CC)c1ccc(NC(=O)c2ccc(Cl)nc2)cc1 | -15.1%
3 | Cc1c(C(=O)NC(=S)NCc2cccnc2)oc2ccccc12 | -8.97%
4 | CCCC1CC(C)(C(=O)Cn2[nH]c(=O)ccc2=O)OC1=O (centres undefined) | -24.8%
5 | Cc1ccc(N(CCC(=O)O)S(=O)(=O)c2cccc(C(F)(F)F)c2)cc1 | -8.9%
6 | O=C1C=C(c2cccc(Cl)c2O)C[C@@H](c2ccc(F)cc2)C1 | -5.55%
7 | CCOc1ccc(/C(O)=C2/C(=O)C(=O)N(Cc3cccnc3)C2c2ccc(N(C)C)cc2)c(C)c1 (centres undefined) | -1.75%
8 | O=C1CC(C(=O)O)NC(=S)N1 (centres undefined) | -11%
9 | CCc1ccc(CNC(=O)C2CCN(c3nnc(C)c4c(C)n(-c5ccc(C)cc5)nc34)CC2)cc1 | -8.9%
10 | O=C(NCCc1ccccc1)C1CC1 | 11.7%
11 | OCCn1c(-c2ccccc2)csc1=Nc1ccccc1 | -14.6%
12 | O=C(NCCc1ccccc1)C1CCC(Cn2c(=O)c3ccccc3n(Cc3cccnc3)c2=O)CC1 (centres undefined) | -13.5%
13 | COc1ccc(N2CCN(C(=O)CN3C(=O)COc4ccccc43)CC2)cc1 | -3.63%
14 | c1cc(-n2cnnn2)ccc1NC1=NCCC1 | -15.4%
15 | COC(=O)C[n+]1cccc2ccccc21 | -19.7%
16 | CCc1ccc(NC(=O)N2CCc3ccccc3C2)cc1 | -0.823%
17 | COc1ccc(Cl)cc1C(=O)OCC(=O)NCc1cccs1 | -17.2%
18 | Cc1cccc(N2CCN(C(=O)c3cccc(N4C(=O)C5C6C=CC(C6)C5C4=O)c3)CC2)c1C (centres undefined) | -11.5%
19 | COCCCNC(=O)/C(C#N)=C/c1c(N2CCCCCC2)nc2ccccn2c1=O | -15.4%
20 | CC[C@]12c3[nH]c4ccc(Cl)cc4c3CCN1C(=O)[C@@H](CC(=O)NCCCOC)C[C@@H]2C(=O)N1CCN(C(=O)c2ccco2)CC1 | -13.8%
21 | C[C@@]12C(=O)N(c3cccc(Br)c3)C(=O)N1[C@H](c1ccc(Cl)cc1)[C@@H]1C(=O)N(C3CCCCC3)C(=O)[C@@H]12 | -10.3%
22 | Cc1ccc(-c2csc(N3CCN(c4cc5c(cc4Cl)nc(-c4ccncc4)n5CCOCCO)CC3)n2)cc1 | 2.95%
23 | CCOC(=O)N1CCN(Cc2nc3ccc([N+](=O)[O-])cc3c(=O)n2-c2cccc(OC)c2)CC1 | -6.54%

Row | SMILES | inhibition
24 | Cc1nc2ccccc2c(=O)n1-c1ccc(F)c(NC(=O)c2cccs2)c1 | 4.62%
25 | COc1ccc(S(=O)(=O)N(C)C[C@H]2Oc3ccc(NS(=O)(=O)c4cccs4)cc3CC(=O)N([C@H](C)CO)C[C@H]2C)cc1 | 3.49%
26 | Cc1ccc(CN2CC(C(=O)N3CCN(S(=O)(=O)c4ccccc4)CC3)CC2=O)cc1 (centres undefined) | -11.4%
27 | Cn1nccc1C(=O)N1CCCC(C(=O)c2ccc(Oc3ccccc3)cc2)C1 (centres undefined) | -15.6%
28 | CC1(C)Cc2cccc(OCC(=O)N3CCN(c4ccc([N+](=O)[O-])cc4)CC3)c2O1 | 3.43%
29 | CC(C)(CSc1nncn1/N=C/c1ccco1)NS(=O)(=O)c1ccc(Cl)cc1 | -10%
30 | O=C(Nc1c2c(nn1-c1ccc(F)cc1)CS(=O)C2)C12CC3CC(CC(C3)C1)C2 (centres undefined) | -15.9%
31 | Cc1cc(C)cc(NC(=O)N(C)Cc2ccccc2)c1 | -16%
32 | O=C(NCC(=O)N(Cc1cccs1)C(C(=O)NC1CCCCC1)c1ccco1)c1cccs1 (centres undefined) | -5.29%
33 | O=C(c1cccs1)C1C(c2ccc(Br)cc2)NC(=S)NC1(O)C(F)(F)F (centres undefined) | -1.76%
34 | Cc1cccn2c(CN(C)C3CCCc4ccccc43)c(C(=O)N3CCOCC3)nc12 (centres undefined) | -1.38%
35 | COc1cc(OC)cc(-c2cc3ccc(F)cc3cn2)c1 | 8.09%
36 | CCOC(=O)C(NC(=O)CC(C)C)(Nc1sc2c(c1C(N)=O)CCCC2)C(F)(F)F (centres undefined) | -4.91%
37 | CC(NC(=S)NNS(=O)(=O)c1ccc(C(C)(C)C)cc1)c1ccccc1 (centres undefined) | -8.37%
38 | CCn1c2ccccc2c2cc(NC(=O)C/C(C)=N/NC(=O)c3ccccc3N)ccc21 | -14.8%
39 | Cc1ccc(NC(=O)c2nc[nH]c2C(=O)N2CCCCC2)c(C(=O)c2ccccc2)c1 | 6.08%
40 | CCC(C(=O)NC1CCCC1)N(C(=O)Cn1nnc(-c2ccc(C)o2)n1)c1ccc(OC)c(OC)c1 (centres undefined) | -6.8%
41 | O=C(Nc1ccc(F)cc1)c1cccnc1N1CCOCC1 | -0.858%
42 | COc1ccccc1NC(=O)C(C)OC(=O)CC1CCCC1 (centres undefined) | -15.2%
43 | Cc1ccc(N(C(=O)Cc2cccs2)C2C=CS(=O)(=O)C2)cc1Cl (centres undefined) | -5.8%
44 | NS(=O)(=O)c1ccc(CCNC(=O)CN2C(=O)c3ccccc3S2(=O)=O)cc1 | 0.254%
45 | CCCCNC1(C#N)CCN(Cc2ccccc2)CC1 | -10.8%
46 | Cc1oc(-c2ccccc2Cl)[n+]([O-])c1C | -3.53%

Row | SMILES | inhibition
47 | O=C(c1ccc(-c2ccccc2)cc1)C1CCCN(C(=O)c2cncs2)C1 (centres undefined) | 46.5% (active)
48 | O=C1C=CC(=O)N1c1ccc(N2CCCCC2)cc1 | -13.5%
49 | Cc1ccc2nc(SCC(=O)N3CCN(c4ccccc4)CC3)nc(=O)n2c1 | -4.06%
50 | COc1ccc(CCN(C)C(=O)C23CC4CC(CC(Cl)(C4)C2)C3)cc1OC | 0.828%
51 | O=C(/C=C/c1ccc(Cl)c([N+](=O)[O-])c1)c1ccc(O)cc1 | 42% (active)
52 | CN1C(C(=O)NCc2ccco2)CC2Cn3c(nc4ccccc43)C21 (centres undefined) | -1.69%
53 | COc1ccc(NC(=O)C2CCC(CNC(=O)[C@@H]3Cc4ccccc4CN3)CC2)cc1 (some centres undefined) | -2.14%
54 | Cc1ccc(S(=O)(=O)N2CCCCC2)cc1C(=O)N(C)CC(=O)Nc1cccc(F)c1 | 2.44%
55 | O=C(CCCN1C(=O)CSc2ncccc21)N1CCN(c2cccc(C(F)(F)F)c2)CC1 | -3.29%
56 | C=CCc1cccc2cc(C(=O)OCC)c(=O)oc12 | 13.8%
57 | CCOc1cc(C(=O)N(Cc2ccccc2)c2ccc(C)cc2)ccc1OCC(=O)N1CCOCC1 | -12.7%
58 | O=C(Nn1cnc2ccccc2c1=O)c1ccc([N+](=O)[O-])cc1Cl | -2.92%
59 | CC(C)(COC(=O)Nc1ccccc1)COC(=O)Nc1ccccc1 | 3.19%
60 | O=C(CNC(=O)OCc1ccccc1)NC1CCCCNC1=O (centres undefined) | -2.51%
61 | CC1=C(C(=O)Nc2cc(C)ccn2)C(c2cnn(C)c2)C2=C(CC(c3ccccc3)CC2=O)N1 (centres undefined) | -10.4%
62 | CC1(C)Oc2ccc(C(=O)N3CCOCC3)cc2N(CC(=O)Nc2ccccc2)C1=O | -16.2%
63 | CCn1nnnc1SCC(=O)Nc1ccc(N(C)C)cc1 | -8.46%
64 | CC(C)C(=O)Nc1oc(-c2ccccc2)cc1C#N | 7.27%
65 | COc1ccc(Cn2c(-c3ccc(Cl)cc3)c[n+]3ccccc23)cc1 | -9.83%
66 | Cc1nn(CCOc2ccc(Br)cc2)c(C)c1[N+](=O)[O-] | -14%
67 | CCOc1cc(/C=C2\SC(N3CCCC(C)C3)=NC2=O)ccc1O (centres undefined) | -6.66%
68 | Cc1ccc(CNS(=O)(=O)CCNC(=O)c2ccccc2)cc1 | 0.203%
69 | COc1ccc(/C(N)=N/OC(=O)CCCc2ccccc2)cc1 | 12.9%

Row | SMILES | inhibition
70 | CNC[C@H](CC1CCCCC1)NC[C@H](NCCC1CCCC1)[C@H](C)O | -4.64%
71 | COc1cc(CNC2CCCCC2)c(Br)cc1OC1CCCC1 | -10.3%
72 | Cc1c(NC(=S)NC(=O)CCc2ccccc2)c(=O)n(-c2ccccc2)n1C | -12.9%
73 | O=C(/C=C/c1ccccc1Cl)Nc1ccc(S(=O)(=O)Nc2ncccn2)cc1 | -4.75%
74 | COc1ccc(N2C(=O)CC(Sc3n[nH]c(-c4ccc(C)cc4)n3)C2=O)cc1 (centres undefined) | -16%
75 | CC1Cc2ccccc2N1S(=O)(=O)c1ccc(Cl)nc1 (centres undefined) | 24.3%
76 | CC(C(=O)Nc1ccccc1-c1ccccc1)N1CCOCC1 (centres undefined) | 4.97%
77 | CSC1=N/C(=C\C=C\c2cccs2)C(=O)S1 | 93.4% (active)
78 | Cc1ccc(NC(=O)CC2C(=O)N(Cc3ccccc3)C(=S)N2NC(=O)c2cccc(F)c2)c(C)c1 (centres undefined) | 5.2%
79 | COc1ccccc1N1CCN(C(=O)CCS(=O)(=O)c2ccc3c(c2)NC(=O)C(C)S3)CC1 (centres undefined) | -17.3%
80 | CN(C)c1ccc(/C=C/C(=O)c2ccc(C(C)(C)C)cc2)cc1[N+](=O)[O-] | 7.14%
81 | CN(Cc1ccccc1F)C(=O)C(Cc1ccccc1)NC(=O)c1ccccc1 (centres undefined) | -5.25%
82 | COC(=O)c1c(NC(=O)CN2C(=O)NC(CCc3ccccc3)C2=O)sc2c1CCCCC2 (centres undefined) | 2.45%
83 | CCOC(=O)N1CCC(Nc2c(NCCCN3CCN(CC)CC3)c(=O)c2=O)CC1 | -6.72%
84 | COc1ccc(-c2cc3ncccc3cn2)cc1 | 48.1% (active)
85 | O=C(NCCOc1ccccc1F)Nc1ccc(Br)cc1 | -15.7%
86 | C/C(Cc1ccccc1)=N\NC(=O)CNC(=O)c1cccc(Br)c1 | 2.03%
87 | CCCCNC(=O)C1(c2ccc(OC)cc2)CCOCC1 | -4.05%
88 | O=S(=O)(O)c1cc2onnc2c2ccccc12 | -19.4%
89 | CN(C)c1ccc(/C=C/C(=O)c2ccc(O)cc2)cc1[N+](=O)[O-] | -3.3%
